Among the data in PubChem BioAssay (Tox21) are Potency and outcome values, retold here.

Experiment [1] deals with Aryl hydrocarbon receptor (Homo sapiens) (UniProt P35869). Description: qHTS assay to identify small molecule that activate the aryl hydrocarbon receptor (AhR) signaling pathway (AID 743085).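 For activation: HG2L7.5c1 human HepG2 liver cells with stably integrated DRE-driven firefly reporter; series mostly up to about 70 µM.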 Note: nearly all actives have a fitted effect of over 15% in size. Note: potency is the fitted concentration of half-maximal effect. The essentials: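 Stably transfected human liver carcinoma cells (HG2L7.5c1; 20 DRE-firefly luciferase) were incubated 5 h, dosed, and kept 24 h at 37C. Agonism was scored from increased luciferase luminescence.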
Sequence of Aryl hydrocarbon receptor (Homo sapiens) (P35869 whole entry, looked up): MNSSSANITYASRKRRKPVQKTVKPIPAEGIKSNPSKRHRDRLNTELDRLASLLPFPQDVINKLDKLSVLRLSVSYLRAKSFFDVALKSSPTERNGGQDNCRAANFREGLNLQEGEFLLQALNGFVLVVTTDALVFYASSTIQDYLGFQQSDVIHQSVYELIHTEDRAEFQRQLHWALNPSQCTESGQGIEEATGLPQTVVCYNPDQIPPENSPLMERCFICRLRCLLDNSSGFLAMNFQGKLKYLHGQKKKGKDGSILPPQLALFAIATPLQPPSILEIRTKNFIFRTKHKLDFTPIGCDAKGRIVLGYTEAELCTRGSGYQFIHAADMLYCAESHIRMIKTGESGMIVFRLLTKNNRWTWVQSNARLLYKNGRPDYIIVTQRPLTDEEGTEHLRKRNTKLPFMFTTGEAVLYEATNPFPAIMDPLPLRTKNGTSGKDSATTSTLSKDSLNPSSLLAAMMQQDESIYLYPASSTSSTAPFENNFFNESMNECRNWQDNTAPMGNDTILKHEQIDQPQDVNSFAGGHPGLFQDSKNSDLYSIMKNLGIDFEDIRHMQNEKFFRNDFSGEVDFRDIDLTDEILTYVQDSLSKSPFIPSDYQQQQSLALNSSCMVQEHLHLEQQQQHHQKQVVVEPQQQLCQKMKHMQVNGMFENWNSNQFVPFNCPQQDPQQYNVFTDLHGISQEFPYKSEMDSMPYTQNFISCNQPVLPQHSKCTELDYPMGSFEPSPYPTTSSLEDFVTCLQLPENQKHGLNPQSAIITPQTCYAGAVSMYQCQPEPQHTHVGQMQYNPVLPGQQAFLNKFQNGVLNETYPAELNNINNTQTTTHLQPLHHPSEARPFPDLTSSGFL

A short description of experiment [2]: qHTS assay to identify small molecule that activate the aryl hydrocarbon receptor (AhR) signaling pathway - cell viability counter screen (AID 743086). Note: nearly all actives have a fitted effect of over 45% in size. Note: potency is the fitted concentration of half-maximal effect. The gist of the method: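 HepG2-AhR-luc (HG2L7.5c1) cells, 4000/well, were preincubated 5 h at 37C, exposed to compound in qHTS format for 24 hr at 37C, then given CellTiter-Fluor for 30 min; viability was read as fluorescence in the reporter wells.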

Experiment [3] has as its target Peroxisome proliferator-activated receptor gamma (Homo sapiens) (UniProt P37231). Description: qHTS assay to identify small molecule agonists of the peroxisome proliferator-activated receptor gamma (PPARg) signaling pathway (AID 743094; active = well fitted activation curve with a large enough effect in the signal ratio in the repeat runs, not every such curve was filed as active; the % refers to the signal ratio; note: potency is the fitted concentration of half-maximal effect). The essentials: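 Following 5 h plating at 37C, PPARg-bla HEK293H cells receive compound or DMSO for 17 h; fluorescence intensity is recorded after LiveBLAzer B/G loading for 1 h at room temperature.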

Experiment [4] can be described thus: qHTS assay to identify small molecule antagonists of the peroxisome proliferator-activated receptor gamma (PPARg) signaling pathway - cell viability counter screen (AID 743194). Note: nearly all actives have a fitted effect of over 55% in size. The gist of the method:
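PPARg-UAS-bla HEK293H cells were plated, rested 5 h at 37 C, then treated with compounds plus rosiglitazone (50 nM final) for 17 h at 37 C; viability was then read by CellTiter-Glo luminescence after 30 min at room temperature.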

Experiment [5] is described as follows: qHTS assay for small molecule agonists of the antioxidant response element (ARE) signaling pathway (AID 743202; active = well fitted activation curve with a large enough effect in the signal ratio in the repeat runs, not every such curve was filed as active; the % refers to the signal ratio; note: potency is the fitted concentration of half-maximal effect). The essentials:
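Read-out: LiveBLAzer B/G FRET substrate fluorescence after 2 h at room temperature, following 16 h compound treatment at 37 C of HepG2 cells carrying an ARE-driven beta-lactamase reporter.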

A short description of experiment [6]: qHTS assay for small molecule agonists of the antioxidant response element (ARE) signaling pathway - cell viability counter screen (AID 743203; calls by dose curve; note: nearly all actives have a fitted effect of over 55% in size). The essentials:
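Compounds in DMSO were pinned onto ARE-bla HepG2 cells plated 5 hrs earlier at 2,000 cells/well. Sixteen hours later at 37C/5% CO2, CellTiter-Glo was added and luminescence measured after 30 min at room temperature.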

Experiment [7] is described as follows: qHTS assay for small molecule activators of the heat shock response signaling pathway - cell viability counter screen (AID 743209). Note: nearly all actives have a fitted effect of over 50% in size. The gist of the method: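 Counter screen for cytotoxicity in HeLa HSE-bla reporter cells. Treatment was 5 h at 37 C; viability was detected by luminescent ATP assay (CellTiter-Glo) in the same wells as the beta-lactamase read.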

A short description of experiment [8]: qHTS assay for small molecule activators of the heat shock response signaling pathway (AID 743210; active = well fitted activation curve with a large enough effect in the signal ratio in the repeat runs, with a control signal flat, not every such curve was filed as active; the % refers to the signal ratio; note: potency is the fitted concentration of half-maximal effect; for activation: series mostly up to about 63 µM). The essentials:
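HSE-bla HeLa cells (beta-lactamase reporter under heat shock response elements) were exposed to compounds for 5 h at 37 C, then loaded with LiveBLAzer B/G FRET substrate for 2.5 h at room temperature before fluorescence reading.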

A short description of experiment [9]: qHTS assay to identify small molecule agonists of the peroxisome proliferator-activated receptor delta (PPARd) signaling pathway - cell viability counter screen (AID 743211). Note: nearly all actives have a fitted effect of over 55% in size. The gist of the method:
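In the same wells used for beta-lactamase reporter measurement, cytotoxicity is scored by CellTiter-Glo. HEK293H PPARd-bla cells receive compound for 17 h at 37C following a 5 h settling period.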

Experiment [10] can be described thus: qHTS assay to identify small molecule antagonists of the peroxisome proliferator-activated receptor delta (PPARd) signaling pathway - cell viability counter screen (AID 743213). Note: nearly all actives have a fitted effect of over 50% in size. Note: potency is the fitted concentration of half-maximal effect. The gist of the method:
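HEK293H cells with the PPARd UAS-bla reporter, co-treated 17 h at 37 C with compounds and L165041 (300 nM final), were lysed with CellTiter-Glo. Luminescence indicated viable cell content.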

In experiment [11] the target is Peroxisome proliferator-activated receptor delta (Homo sapiens) (UniProt Q03181). Description: qHTS assay to identify small molecule antagonists of the peroxisome proliferator-activated receptor delta (PPARd) signaling pathway (AID 743215; active = well fitted inhibition curve with a large enough effect in the signal ratio in the repeat runs, not every such curve was filed as active; the % refers to the signal ratio;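 note: cells stimulated with agonist L165041 at 300 nM final during compound exposure; series mostly up to about 62 µM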). The essentials: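 With L165041 present at 300 nM final, compounds were incubated 17 h at 37 C on PPARd UAS-bla HEK293H cells. A FRET-based beta-lactamase substrate was then applied for 2 h at room temperature and fluorescence intensity recorded.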
Sequence of Peroxisome proliferator-activated receptor delta (Homo sapiens) (Q03181 whole entry, looked up): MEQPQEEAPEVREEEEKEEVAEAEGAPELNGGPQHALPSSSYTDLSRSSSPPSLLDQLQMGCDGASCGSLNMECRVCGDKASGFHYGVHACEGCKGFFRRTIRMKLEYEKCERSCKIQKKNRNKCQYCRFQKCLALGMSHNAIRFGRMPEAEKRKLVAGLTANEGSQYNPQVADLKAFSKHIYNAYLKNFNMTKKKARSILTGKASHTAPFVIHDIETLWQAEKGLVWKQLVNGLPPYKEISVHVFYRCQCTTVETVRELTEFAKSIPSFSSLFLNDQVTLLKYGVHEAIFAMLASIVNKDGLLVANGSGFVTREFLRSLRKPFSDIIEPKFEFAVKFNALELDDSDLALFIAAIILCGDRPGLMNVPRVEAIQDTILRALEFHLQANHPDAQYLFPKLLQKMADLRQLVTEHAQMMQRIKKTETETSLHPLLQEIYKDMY

For experiment [12], the target named is Bile acid receptor (Homo sapiens) (UniProt Q96RI1). The experiment is described as follows: qHTS assay to identify small molecule antagonists of the farnesoid-X-receptor (FXR) signaling pathway (AID 743217; active = well fitted inhibition curve with a large enough effect in the signal ratio in the repeat runs, not every such curve was filed as active; the % refers to the signal ratio). The essentials:
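In this cell-based antagonist screen, inhibition of CDCA-driven (50 uM final) UAS-beta-lactamase expression in HEK 293T cells was measured by FRET fluorescence following 16 h compound exposure at 37 °C.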

Experiment [13] can be described thus: qHTS assay to identify small molecule agonists of the farnesoid-X-receptor (FXR) signaling pathway - cell viability counter screen (AID 743218). Note: nearly all actives have a fitted effect of over 45% in size. The gist of the method:
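After 16 h at 37 C with test compounds, FXR-bla HEK 293T cells were given LiveBLAzer B/G substrate for 2 h at RT and then CellTiter-Glo; luminescence was taken after 30 min.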

Experiment [14] in a line: qHTS assay to identify small molecule antagonists of the farnesoid-X-receptor (FXR) signaling pathway - cell viability counter screen (AID 743221; active = well fitted cell-killing curve with a large enough effect in the repeat runs, not every such curve was filed as active; note: nearly all actives have a fitted effect of over 50% in size). The gist of the method: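 Here viability was scored by luminescence after CellTiter-Glo addition to wells already read for beta-lactamase. Prior treatment: compound plus CDCA (50 uM final), 16 h, 37 C, HEK 293T FXR-bla cells.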

Experiment [15] deals with Vitamin D3 receptor (Homo sapiens) (UniProt P11473). The experiment is described as follows: qHTS assay to identify small molecule agonists of the vitamin D receptor (VDR) signaling pathway (AID 743222; calls by dose curve). The gist of the method: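 VDR-bla cells were seeded, left 4 h, treated with compounds in DMSO for 16 h, incubated 2 h at RT with B/G FRET substrate, and read for fluorescence.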
Sequence of Vitamin D3 receptor (Homo sapiens) (P11473 whole entry, looked up): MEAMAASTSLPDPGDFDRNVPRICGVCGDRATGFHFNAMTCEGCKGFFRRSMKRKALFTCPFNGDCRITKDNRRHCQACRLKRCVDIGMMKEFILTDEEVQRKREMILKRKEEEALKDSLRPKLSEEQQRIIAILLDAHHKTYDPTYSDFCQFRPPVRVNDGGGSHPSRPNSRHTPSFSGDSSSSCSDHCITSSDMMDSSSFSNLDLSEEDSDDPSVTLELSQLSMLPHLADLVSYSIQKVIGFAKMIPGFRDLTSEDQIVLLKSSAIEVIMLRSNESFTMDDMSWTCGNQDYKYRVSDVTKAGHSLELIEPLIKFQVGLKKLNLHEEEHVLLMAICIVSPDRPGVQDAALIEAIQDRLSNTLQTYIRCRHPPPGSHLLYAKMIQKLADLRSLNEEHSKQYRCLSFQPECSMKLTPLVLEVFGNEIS

The nature of experiment [16]: qHTS assay to identify small molecule agonists of the vitamin D receptor (VDR) signaling pathway - cell viability counter screen (AID 743224). Note: nearly all actives have a fitted effect of over 50% in size. Note: potency is the fitted concentration of half-maximal effect. The gist of the method:
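Here cell health was gauged by luminescent ATP detection (CellTiter-Glo, 30 min RT) in VDR-bla cells that had been incubated with test compounds for 16 h at 37C and 5% CO2.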

The target of experiment [17] is Peroxisome proliferator-activated receptor gamma (Homo sapiens) (UniProt P37231). The experiment is described as follows: qHTS assay to identify small molecule antagonists of the peroxisome proliferator-activated receptor gamma (PPARg) signaling pathway (AID 743191; calls by dose curve; note: series mostly up to about 63 µM; nearly all actives have a fitted effect of over 30% in size). The gist of the method:
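GeneBLAzer PPARg UAS-bla HEK293H cells carrying a UAS-driven beta-lactamase reporter were plated at 3000 cells/well, preincubated 5 h at 37C, then given compound for 17 h at 37C; LiveBLAzer B/G FRET substrate was read after 1 h at room temperature.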

In experiment [18] the target is Peroxisome proliferator-activated receptor delta (Homo sapiens) (UniProt Q03181). Description: qHTS assay to identify small molecule agonists of the peroxisome proliferator-activated receptor delta (PPARd) signaling pathway (AID 743212; calls by dose curve). The essentials:
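GeneBLAzer PPARd UAS-bla HEK293H cells (beta-lactamase reporter under UAS control), plated and rested 5 h at 37 C, then exposed to compounds in DMSO at 37 C; LiveBLAzer B/G FRET substrate added, 2 h room temperature, fluorescence read.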

Experiment [19] concerns the target Bile acid receptor (Homo sapiens) (UniProt Q96RI1). Description: qHTS assay to identify small molecule agonists of the farnesoid-X-receptor (FXR) signaling pathway (AID 743220; active = well fitted activation curve with a large enough effect in the signal ratio in the repeat runs, not every such curve was filed as active; the % refers to the signal ratio). The gist of the method: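 Beta-lactamase reporter under UAS control in GeneBLAzer FXR HEK 293T cells (5000/well) measured with LiveBLAzer FRET substrate after 2 h at room temperature. Compound exposure lasted 16 h at 37C.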

Experiment [20] addresses Vitamin D3 receptor (Homo sapiens) (UniProt P11473). The experiment is described as follows: qHTS assay to identify small molecule antagonists of the vitamin D receptor (VDR) signaling pathway (AID 743223; active = well fitted inhibition curve with a large enough effect in the signal ratio in the repeat runs, not every such curve was filed as active; the % refers to the signal ratio). The gist of the method: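 Inhibition of agonist-driven VDR signalling is scored in VDR-bla cells: 3 nM final 1alpha,25-dihydroxyvitamin D3 plus compound, 16 h at 37C, then beta-lactamase detection by FRET substrate fluorescence after 2 h.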

SMILES strings stand for the structures. Values joined by “and” are separate entries in the source; they are usually repeats but may differ in a detail not shown here. Equal values may be shown once. Inconclusive results are not listed. A structure can be active in one record and inactive in another. Active and inactive are the calls of the source. Unless noted, calls come from the whole dose curve; as a rule, active = well fitted curve in the direction sought with a large enough effect in the repeat runs; inconclusive = weak or mixed curves; inactive = no such curve, though single readings can be large; an effect the other way counts as inactive or inconclusive.

Sequence of Peroxisome proliferator-activated receptor gamma (Homo sapiens) (P37231 whole entry, looked up): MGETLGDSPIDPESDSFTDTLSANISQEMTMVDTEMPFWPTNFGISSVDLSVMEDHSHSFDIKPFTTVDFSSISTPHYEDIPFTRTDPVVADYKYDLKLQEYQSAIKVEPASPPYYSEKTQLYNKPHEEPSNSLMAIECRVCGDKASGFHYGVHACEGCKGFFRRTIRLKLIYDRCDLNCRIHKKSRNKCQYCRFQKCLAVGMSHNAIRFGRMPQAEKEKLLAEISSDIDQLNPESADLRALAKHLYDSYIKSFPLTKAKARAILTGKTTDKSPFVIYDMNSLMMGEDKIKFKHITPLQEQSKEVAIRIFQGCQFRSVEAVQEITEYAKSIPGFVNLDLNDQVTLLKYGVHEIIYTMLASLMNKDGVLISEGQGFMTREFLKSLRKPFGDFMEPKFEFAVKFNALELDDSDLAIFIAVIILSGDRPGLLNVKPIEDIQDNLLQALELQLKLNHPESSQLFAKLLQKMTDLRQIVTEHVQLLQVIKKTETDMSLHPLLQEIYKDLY
Sequence of Bile acid receptor (Homo sapiens) (Q96RI1 whole entry, looked up): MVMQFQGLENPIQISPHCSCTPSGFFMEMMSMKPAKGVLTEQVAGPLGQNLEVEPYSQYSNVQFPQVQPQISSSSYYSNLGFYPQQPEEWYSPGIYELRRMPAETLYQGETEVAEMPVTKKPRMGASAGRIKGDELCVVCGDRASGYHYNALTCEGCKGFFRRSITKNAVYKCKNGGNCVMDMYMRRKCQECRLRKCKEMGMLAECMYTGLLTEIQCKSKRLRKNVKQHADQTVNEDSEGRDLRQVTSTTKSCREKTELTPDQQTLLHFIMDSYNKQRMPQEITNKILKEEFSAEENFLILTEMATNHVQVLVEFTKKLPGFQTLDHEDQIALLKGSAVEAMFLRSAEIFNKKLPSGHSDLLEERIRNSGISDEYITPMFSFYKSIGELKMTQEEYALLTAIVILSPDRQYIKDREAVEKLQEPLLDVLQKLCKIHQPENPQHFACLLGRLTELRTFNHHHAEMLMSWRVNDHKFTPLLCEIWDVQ

As for `c1ccc2cc(Nc3ccc(Nc4ccc5ccccc5c4)cc3)ccc2c1`, the Potency is 30.8 µM (active) and 30.6 µM (active) in experiment [1]; 22 µM (active) in experiment [3]. For the same molecule, the Potency entry in experiment [2], in experiment [4], in experiment [5], in [6], in experiment [7] and in experiment [8] was “inactive” throughout. The Potency result in experiment [9], in [10], in experiment [11], in experiment [12], in [13] and in [14] was “inactive” each time. For the same molecule, the Potency result in experiment [16] was “inactive”. In experiment [15], the result was inactive.

Turning to `NC=O`, the Potency entry in experiment [1], in experiment [2], in experiment [3], in experiment [17], in experiment [4] and in [5] was “inactive” in each case. Moreover, the Potency result in experiment [6], in experiment [7], in experiment [8], in [9], in [10] and in experiment [11] was “inactive” each time. The Potency entry in experiment [12], in [13], in experiment [14] and in [16] was “inactive” throughout. Besides, the result in experiment [18] and in [19] was inactive.

Take `COC(C)COC(C)COC(C)CO` (stereo unspecified): the Potency result in [1], in experiment [2], in [3], in experiment [17], in experiment [4] and in [6] was “inactive” in each case. In addition, the Potency result in experiment [7], in experiment [8], in experiment [9], in experiment [10], in experiment [11] and in experiment [12] was “inactive” in each case. Further, the Potency entry in [13], in experiment [14] and in experiment [16] was “inactive” in each case. Moreover, the call in experiment [18], in experiment [19], in experiment [15] and in [20] was inactive.

Turning to `S=C(NC1CCCCC1)NC1CCCCC1`, the Potency result in experiment [1], in [3], in [17], in [4], in experiment [6] and in [14] was “inactive” each time. In addition, the Potency result in [2] was “inactive and 17.2 µM (active)”; in experiment [5], 34.4 µM (active); in [8], 9.23 µM (active) and 13.8 µM (active); in [16], 24.5 µM (active). The call in experiment [18] and in experiment [20] was inactive.

Take `COC(=O)c1ccccc1`: the Potency entry in [1], in [2], in [3], in [17], in experiment [4] and in [5] was “inactive” each time. For the same molecule, the Potency entry in experiment [6], in [7], in [8], in [9], in experiment [10] and in experiment [11] was “inactive” in each case. The Potency result in experiment [14] and in [16] was “inactive” each time. The outcome in experiment [18] and in experiment [15] was inactive.

For `O=S(=O)(O)c1ccc(O)cc1`, the Potency entry in [1], in [2], in experiment [3], in experiment [17], in experiment [4] and in experiment [5] was “inactive” in each case. The Potency result in [6], in [7], in experiment [8], in experiment [9], in experiment [10] and in [11] was “inactive” in each case. In addition, the Potency result in experiment [14] and in [16] was “inactive” each time. In addition, the result in experiment [18] and in experiment [20] was inactive.

Turning to `Brc1cc(Oc2cc(Br)c(Br)c(Br)c2Br)c(Br)c(Br)c1Br`, the Potency entry in [1], in experiment [2], in experiment [3], in experiment [17], in experiment [4] and in [6] was “inactive” throughout. The Potency result in experiment [7], in [8], in experiment [9], in experiment [11], in [14] and in experiment [16] was “inactive” in each case. Besides, the call in [18] was inactive. Moreover, the Potency in [10] was 55.2 µM (active) and inactive.
